# ± gives the standard deviation.
# T1: HaloTag-ATRX ADD domain (163-292)
# T1 chain: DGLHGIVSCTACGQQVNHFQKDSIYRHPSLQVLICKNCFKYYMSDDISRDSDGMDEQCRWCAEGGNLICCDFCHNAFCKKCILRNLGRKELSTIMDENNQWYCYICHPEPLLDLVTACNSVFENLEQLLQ
# Tests used:
# Experiment in all cases: peptide microarray binding signal (635 nm), min-max normalized on array (fraction of array maximum); higher = stronger binding
# Conditions in all cases: peptide region: H3 1-13
# [1] = target: T1, HaloTag-ATRX ADD domain (163-292)
# Procedure: (§1)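 Histone 13-mer peptides were synthesized as cellulose conjugates with a C-terminal 20-atom PEG linker and printed in triplicate on nitrocellulose. The sequence given is the unmodified backbone; PTMs (Kme1/2/3, Kac, Sph/Tph, Rme/Rme2a/Rme2s, Rcit) are listed in the label and the 'peptide modifications' condition. Slides were probed at 4 °C for 1 h with biotin-labelled (HQ)5-HaloTag reader fusions (ATRX-ADD, ING2-PHD) then streptavidin-Alexa647, or with rabbit histone antibodies then anti-rabbit Alexa647. The mean 635 nm signal of the triplicate spots was scaled 0-1 between the lowest and highest values on each array.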
# [2] = target: HaloTag-ING2 PHD (mouse Ing2 200-280)
# Procedure: as §1
# [3] = target: anti-H3K4me3 antibody ab8580
# Procedure: as §1
# [4] = target: anti-H3K9me3 antibody ab8898
# Procedure: as §1
# [5] = peptide modifications: H3R2me2a H3K9me1, binder concentration: 1:2,000 dilution
# [6] = peptide modifications: H3R2me2a H3K9me1, binder concentration: 1:10,000 dilution
# [7] = peptide modifications: H3R2me2a H3K9me2, binder concentration: 1:2,000 dilution
# [8] = peptide modifications: H3R2me2a H3K9me2, binder concentration: 1:10,000 dilution
# [9] = peptide modifications: H3R2me2s H3K9me3, binder concentration: 1:2,000 dilution
# [10] = peptide modifications: H3R2me2s H3K9me3, binder concentration: 1:10,000 dilution
# [11] = peptide modifications: H3R2me2s H3K9me2, binder concentration: 1:2,000 dilution
# [12] = peptide modifications: H3R2me2s H3K9me2, binder concentration: 1:10,000 dilution
# [13] = peptide modifications: H3R2me2s H3T6ph, binder concentration: 1:2,000 dilution
# [14] = peptide modifications: H3R2me2s H3T6ph, binder concentration: 1:10,000 dilution
# [15] = peptide modifications: H3R8cit H3K9me1, binder concentration: 1:2,000 dilution
# [16] = peptide modifications: H3R8cit H3K9me1, binder concentration: 1:10,000 dilution
# [17] = peptide modifications: H3R2me2a H3T3ph, binder concentration: 1:2,000 dilution
# [18] = peptide modifications: H3R2me2a H3T3ph, binder concentration: 1:10,000 dilution
# [19] = peptide modifications: H3R2me2s, binder concentration: 1:2,000 dilution
# [20] = peptide modifications: H3R2me2s, binder concentration: 1:10,000 dilution
# [21] = peptide modifications: H3R2me2s H3K9ac, binder concentration: 1:2,000 dilution
# [22] = peptide modifications: H3R2me2s H3K9ac, binder concentration: 1:10,000 dilution
# [23] = peptide modifications: H3R2me2a H3T6ph, binder concentration: 1:2,000 dilution
# [24] = peptide modifications: H3R2me2a H3T6ph, binder concentration: 1:10,000 dilution
binder,measurement,setting,value
ARTKQTARKSTGG [H3 1-13 A Rme2a T K Q T A R Kme S T G G],peptide microarray binding signal,"[1]; peptide modifications: H3R2me2a H3K9me1, binder concentration: 50 nM",0.0646 ± 0.0083
same,peptide microarray binding signal,"[1]; peptide modifications: H3R2me2a H3K9me1, binder concentration: 500 nM",0.138 ± 0.008
same,peptide microarray binding signal,"[2]; peptide modifications: H3R2me2a H3K9me1, binder concentration: 10 nM",0.0387 ± 0.0036
same,peptide microarray binding signal,"[2]; peptide modifications: H3R2me2a H3K9me1, binder concentration: 100 nM",0.0709 ± 0.014
same,peptide microarray binding signal,[3]; [5],0.0175 ± 0.0013
same,peptide microarray binding signal,[3]; [6],0.0118 ± 0.0015
same,peptide microarray binding signal,[4]; [5],0.00838 ± 0.0011
same,peptide microarray binding signal,[4]; [6],0.00675 ± 0.00044
ARTKQTARKSTGG [H3 1-13 A Rme2a T K Q T A R Kme2 S T G G],peptide microarray binding signal,"[1]; peptide modifications: H3R2me2a H3K9me2, binder concentration: 50 nM",0.169 ± 0.018
same,peptide microarray binding signal,"[1]; peptide modifications: H3R2me2a H3K9me2, binder concentration: 500 nM",0.197 ± 0.0079
same,peptide microarray binding signal,"[2]; peptide modifications: H3R2me2a H3K9me2, binder concentration: 10 nM",0.06 ± 0.00075
same,peptide microarray binding signal,"[2]; peptide modifications: H3R2me2a H3K9me2, binder concentration: 100 nM",0.0848 ± 0.012
same,peptide microarray binding signal,[3]; [7],0.0133 ± 0.0025
same,peptide microarray binding signal,[3]; [8],0.0229 ± 0.0084
same,peptide microarray binding signal,[4]; [7],0.0303 ± 0.0053
same,peptide microarray binding signal,[4]; [8],0.0191 ± 0.0015
ARTKQTARKSTGG [H3 1-13 A Rme2s T K Q T A R Kme3 S T G G],peptide microarray binding signal,"[1]; peptide modifications: H3R2me2s H3K9me3, binder concentration: 50 nM",0.172 ± 0.02
same,peptide microarray binding signal,"[1]; peptide modifications: H3R2me2s H3K9me3, binder concentration: 500 nM",0.303 ± 0.03
same,peptide microarray binding signal,"[2]; peptide modifications: H3R2me2s H3K9me3, binder concentration: 10 nM",0.0377 ± 0.0039
same,peptide microarray binding signal,"[2]; peptide modifications: H3R2me2s H3K9me3, binder concentration: 100 nM",0.0559 ± 0.0018
same,peptide microarray binding signal,[3]; [9],0.211 ± 0.015
same,peptide microarray binding signal,[3]; [10],0.14 ± 0.0028
same,peptide microarray binding signal,[4]; [9],0.81 ± 0.03
same,peptide microarray binding signal,[4]; [10],0.561 ± 0.017
ARTKQTARKSTGG [H3 1-13 A Rme2s T K Q T A R Kme2 S T G G],peptide microarray binding signal,"[1]; peptide modifications: H3R2me2s H3K9me2, binder concentration: 50 nM",0.0159 ± 0.001
same,peptide microarray binding signal,"[1]; peptide modifications: H3R2me2s H3K9me2, binder concentration: 500 nM",0.0381 ± 0.00096
same,peptide microarray binding signal,"[2]; peptide modifications: H3R2me2s H3K9me2, binder concentration: 10 nM",0.0245 ± 0.00098
same,peptide microarray binding signal,"[2]; peptide modifications: H3R2me2s H3K9me2, binder concentration: 100 nM",0.0463 ± 0.005
same,peptide microarray binding signal,[3]; [11],0.0401 ± 0.0015
same,peptide microarray binding signal,[3]; [12],0.0397 ± 0.0042
same,peptide microarray binding signal,[4]; [11],0.0557 ± 0.0055
same,peptide microarray binding signal,[4]; [12],0.0282 ± 0.0014
ARTKQTARKSTGG [H3 1-13 A Rme2s T K Q Tph A R K S T G G],peptide microarray binding signal,"[1]; peptide modifications: H3R2me2s H3T6ph, binder concentration: 50 nM",0.00476 ± 0.00012
same,peptide microarray binding signal,"[1]; peptide modifications: H3R2me2s H3T6ph, binder concentration: 500 nM",0.0109 ± 0.00039
same,peptide microarray binding signal,"[2]; peptide modifications: H3R2me2s H3T6ph, binder concentration: 10 nM",0.002745 ± 2.7e-05
same,peptide microarray binding signal,"[2]; peptide modifications: H3R2me2s H3T6ph, binder concentration: 100 nM",0.0193 ± 0.0028
same,peptide microarray binding signal,[3]; [13],0.000774 ± 1.9e-05
same,peptide microarray binding signal,[3]; [14],0.00097 ± 2e-05
same,peptide microarray binding signal,[4]; [13],0.000876 ± 2.6e-05
same,peptide microarray binding signal,[4]; [14],0.000461
ARTKQTARKSTGG [H3 1-13 A R T K Q T A Rcit Kme S T G G],peptide microarray binding signal,"[1]; peptide modifications: H3R8cit H3K9me1, binder concentration: 50 nM",0.0302 ± 0.0019
same,peptide microarray binding signal,"[1]; peptide modifications: H3R8cit H3K9me1, binder concentration: 500 nM",0.0745 ± 0.02
same,peptide microarray binding signal,"[2]; peptide modifications: H3R8cit H3K9me1, binder concentration: 10 nM",0.0223 ± 0.002
same,peptide microarray binding signal,"[2]; peptide modifications: H3R8cit H3K9me1, binder concentration: 100 nM",0.0394 ± 0.013
same,peptide microarray binding signal,[3]; [15],0.00313 ± 0.00015
same,peptide microarray binding signal,[3]; [16],0.00217 ± 9.9e-05
same,peptide microarray binding signal,[4]; [15],0.00225 ± 0.00023
same,peptide microarray binding signal,[4]; [16],0.00185 ± 5.2e-05
ARTKQTARKSTGG [H3 1-13 A Rme2a Tph K Q T A R K S T G G],peptide microarray binding signal,"[1]; peptide modifications: H3R2me2a H3T3ph, binder concentration: 50 nM",0.00567 ± 0.00034
same,peptide microarray binding signal,"[1]; peptide modifications: H3R2me2a H3T3ph, binder concentration: 500 nM",0.0135 ± 0.00068
same,peptide microarray binding signal,"[2]; peptide modifications: H3R2me2a H3T3ph, binder concentration: 10 nM",0.00501 ± 0.00013
same,peptide microarray binding signal,"[2]; peptide modifications: H3R2me2a H3T3ph, binder concentration: 100 nM",0.00737 ± 0.00044
same,peptide microarray binding signal,[3]; [17],0.00262 ± 0.00056
same,peptide microarray binding signal,[3]; [18],0.00434 ± 0.00077
same,peptide microarray binding signal,[4]; [17],0.000755 ± 0.00011
same,peptide microarray binding signal,[4]; [18],0.000577 ± 6.2e-06
ARTKQTARKSTGG [H3 1-13 A Rme2s T K Q T A R K S T G G],peptide microarray binding signal,"[1]; peptide modifications: H3R2me2s, binder concentration: 50 nM",0.00815 ± 0.00015
same,peptide microarray binding signal,"[1]; peptide modifications: H3R2me2s, binder concentration: 500 nM",0.0158 ± 0.0003
same,peptide microarray binding signal,"[2]; peptide modifications: H3R2me2s, binder concentration: 10 nM",0.00424 ± 0.00023
same,peptide microarray binding signal,"[2]; peptide modifications: H3R2me2s, binder concentration: 100 nM",0.0168 ± 0.003
same,peptide microarray binding signal,[3]; [19],0.00153 ± 0.0002
same,peptide microarray binding signal,[3]; [20],0.000799 ± 8.3e-06
same,peptide microarray binding signal,[4]; [19],0.00178 ± 0.00012
same,peptide microarray binding signal,[4]; [20],0.00075 ± 1.6e-05
ARTKQTARKSTGG [H3 1-13 A Rme2s T K Q T A R Kac S T G G],peptide microarray binding signal,"[1]; peptide modifications: H3R2me2s H3K9ac, binder concentration: 50 nM",0.0127 ± 0.00045
same,peptide microarray binding signal,"[1]; peptide modifications: H3R2me2s H3K9ac, binder concentration: 500 nM",0.0427 ± 0.0013
same,peptide microarray binding signal,"[2]; peptide modifications: H3R2me2s H3K9ac, binder concentration: 10 nM",0.0451 ± 0.0015
same,peptide microarray binding signal,"[2]; peptide modifications: H3R2me2s H3K9ac, binder concentration: 100 nM",0.0681 ± 0.0061
same,peptide microarray binding signal,[3]; [21],0.0383 ± 0.0035
same,peptide microarray binding signal,[3]; [22],0.0308 ± 0.0052
same,peptide microarray binding signal,[4]; [21],0.0163 ± 0.0031
same,peptide microarray binding signal,[4]; [22],0.00836 ± 0.00038
ARTKQTARKSTGG [H3 1-13 A Rme2a T K Q Tph A R K S T G G],peptide microarray binding signal,"[1]; peptide modifications: H3R2me2a H3T6ph, binder concentration: 50 nM",0.00602 ± 7.4e-05
same,peptide microarray binding signal,"[1]; peptide modifications: H3R2me2a H3T6ph, binder concentration: 500 nM",0.015 ± 0.0011
same,peptide microarray binding signal,"[2]; peptide modifications: H3R2me2a H3T6ph, binder concentration: 10 nM",0.00549 ± 0.00043
same,peptide microarray binding signal,"[2]; peptide modifications: H3R2me2a H3T6ph, binder concentration: 100 nM",0.00964 ± 0.0013
same,peptide microarray binding signal,[3]; [23],0.00198 ± 0.00026
same,peptide microarray binding signal,[3]; [24],0.0032 ± 0.00025
same,peptide microarray binding signal,[4]; [23],0.00112 ± 3.5e-05
same,peptide microarray binding signal,[4]; [24],0.000923 ± 1.9e-05
